A selection: hits, their analogues and other compounds. The true share with any hit is near 12%.
G9a block = qHTS Assay for Inhibitors of Histone Lysine Methyltransferase G9a; Potency, µM (titrated, usually from 102 µM), hits mostly inhibitors; AID 504332, 2011; G9a H3K9 monomethylation, AlphaScreen, 2 h; Histone-lysine N-methyltransferase EHMT2 (Homo sapiens), Q96KQ7; hit rate 8.8% among 350,000; also: nearly all actives have a fitted effect of over 75% in size
Target sequence (Q96KQ7 913-1193 limits assumed): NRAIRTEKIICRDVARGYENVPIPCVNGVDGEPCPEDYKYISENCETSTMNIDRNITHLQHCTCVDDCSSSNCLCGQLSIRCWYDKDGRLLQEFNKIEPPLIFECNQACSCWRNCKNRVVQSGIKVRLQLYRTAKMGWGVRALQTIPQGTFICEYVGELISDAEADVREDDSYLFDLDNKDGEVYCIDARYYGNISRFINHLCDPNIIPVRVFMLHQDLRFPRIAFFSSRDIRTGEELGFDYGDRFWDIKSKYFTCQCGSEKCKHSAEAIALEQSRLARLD
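Enzyme 20 nM + cpd, 15 min RT; add b-H3K9 pep 500 nM / SAM 20 uM; 2 h RT; anti-H3K9me1 Ab 0.5 ug/mL + SA donor / anti-rabbit acceptor beads 20 ug/mL each, 10 min; AlphaScreen read.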
PLK1 PBD block = qHTS for Inhibitors of PLK1-PDB (polo-like kinase 1 - polo-box domain): Primary Screen | AID 720504, 2013 | hit rate 2.8% among 360,000 | Plk1 PBD binding of FITC phosphopeptide, fluorescence polarization | Potency, µM, actives largely listed as inhibitors; also: series mostly up to about 57 µM; nearly all actives have a fitted effect of over 65% in size
Sfp PPTase inh = qHTS Assay for Inhibitors of Bacillus subtilis Sfp phosphopantetheinyl transferase (PPTase) | AID 1490, 2009 | hit rate 3.5% among 310,000 | Potency, µM, usual class: inhibitors | Biochemical Sfp PPTase activity, qHTS | 4'-phosphopantetheinyl transferase ffp (Bacillus subtilis), Q9F4F7;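 also: the enzyme is Sfp with the accession as filed and its product quenches rhodamine fluorescence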
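Sfp 15 nM + cpd, 15 min RT; start w/ rhodamine-CoA 5 uM, BHQ-2-YbbR 12.5 uM (final); 50 mM Hepes pH 7.6, 10 mM MgCl2, 0.01% NP-40, 0.01% BSA; read 525/598 nm at 0 and 30 min.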
HP1b chromo inh = HTS for Inhibitors of HP1-beta Chromodomain Interactions with Methylated Histone Tails; Chromobox protein homolog 1 (Homo sapiens), P83916; AlphaScreen HP1-beta / biotin-H3K9me3 peptide binding; hit rate 0.56% among 390,000; Potency, µM (top dose mostly 114 µM), hits mostly inhibitors; also: nearly all actives have a fitted effect of over 70% in size
Target sequence (P83916 whole entry, looked up): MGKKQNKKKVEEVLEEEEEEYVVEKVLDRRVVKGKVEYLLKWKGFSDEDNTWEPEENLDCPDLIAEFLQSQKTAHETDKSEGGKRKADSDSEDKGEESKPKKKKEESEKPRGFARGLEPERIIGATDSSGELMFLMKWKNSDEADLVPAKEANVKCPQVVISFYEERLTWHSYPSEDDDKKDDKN
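HP1-beta protein (50 nM final) preincubated 30 min at room temperature with biotinylated H3(1-18)K9me3 peptide (50 nM) in PBS pH 7.4, 0.01% Tween-20, then compound added for 30 min. AlphaScreen streptavidin donor/nickel chelate acceptor beads (10 ug/mL final), 30 min dark, luminescence read.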
BAZ2B block = qHTS Assay for Inhibitors of BAZ2B. Bromodomain adjacent to zinc finger domain protein 2B (Homo sapiens), Q9UIF8. AlphaScreen BAZ2B-H3K14Ac peptide displacement. Potency, µM (highest dose often 114 µM), actives largely listed as inhibitors. hit rate 4.4% among 360,000; also: nearly all actives have a fitted effect of over 60% in size
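AlphaScreen displacement of biotin-H3(5-23)K14Ac peptide (50 nM final) from BAZ2B (50 nM final) in PBS pH 7.4, 0.01% Tween-20; complex preformed 30 min RT, then compounds (top 110 uM) 30 min RT, beads 20 min dark.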
JMJD2A Tudor inh = qHTS Assay for Inhibitors of JMJD2A-Tudor Domain. Lysine-specific demethylase 4A (Homo sapiens), O75164. hit rate 4.4% among 390,000. AlphaScreen JMJD2A-Tudor / H3K4me3 peptide binding. Potency, µM (titrated, usually from 114 µM), hits mostly inhibitors; also: nearly all actives have a fitted effect of over 50% in size
Large screens that a line does not name were inactive; ! = not confirmed by another sample. Calls follow the shape of the dose curve; as a rule, active = well fitted curve in the direction sought with a large enough effect; inconclusive = small, poorly fitted or top-dose-only effect, or another doubt; inactive = no such curve, though single readings can be large; an effect the other way counts as inactive or inconclusive.

COc1ccc(-n2nc(C(=O)NCC(=O)N3CCC4(CC3)OCCO4)c3ccccc3c2=O)c(OC)c1	none
CC(C)(O)C1C2OC(=O)C1[C@]1(O)CC3O[C@@]34C(=O)OC2[C@@]14C (some centres not stated)	none (no result: PLK1 PBD block, HP1b chromo inh, BAZ2B block, JMJD2A Tudor inh)
CCOC(=O)c1cn2nc(OP(=S)(OCC)OCC)cc2nc1C	G9a block 20µM
CN1CCCC2(CCN(C(=O)c3ccco3)CC2)C1	none (no result: PLK1 PBD block, HP1b chromo inh, BAZ2B block, JMJD2A Tudor inh)
CSCC[C@H](NC(=O)[C@H](CC(C)C)NC(=O)[C@@H](Cc1cnc[nH]1)NC(=O)[C@H](Cc1ccccc1)NC(=O)[C@@H](Cc1ccccc1)NC(=O)[C@@H](N)Cc1ccc(O)cc1)C(N)=O	none (no result: G9a block, PLK1 PBD block, HP1b chromo inh, BAZ2B block, JMJD2A Tudor inh)
O=C1/C(=C/c2ccccc2Cl)N2CCC1CC2	PLK1 PBD block 21.2µM
CNCCc1c[nH]c2ccc(O)cc12	G9a block 10µM, HP1b chromo inh inconclusive, JMJD2A Tudor inh 22µM (no result: BAZ2B block)
CCCCC(CC)CNCC(O)c1ccccc1 (configuration not stated)	G9a block 25.1µM, JMJD2A Tudor inh 7.08µM (no result: BAZ2B block)
CCOC(=O)c1ncn2c1CN(C)C(=O)c1cc(N=[N+]=[N-])ccc1-2	none (no result: G9a block, PLK1 PBD block, HP1b chromo inh, BAZ2B block, JMJD2A Tudor inh)
O=C(N=Nc1c(O)[nH]c(=O)[nH]c1=O)C1COc2ccccc2O1 (configuration not stated)	G9a block 45µM, Sfp PPTase inh inconclusive
C[C@@H]1O[C@H](C[N+](C)(C)C)C[C@@H]1O	none (no result: PLK1 PBD block, HP1b chromo inh, BAZ2B block, JMJD2A Tudor inh)
Cc1cccc(N2C(=O)NC(=O)/C(=C\c3cc(C)n(-c4sc5c(c4C#N)CCCC5)c3C)C2=O)c1C	G9a block 16µM, PLK1 PBD block 0.75µM, Sfp PPTase inh 35µM, BAZ2B block inconclusive, JMJD2A Tudor inh inconclusive
CCCCCCCCCC(CC)c1ccc(S(=O)(=O)O)cc1 (configuration not stated)	none (no result: PLK1 PBD block, HP1b chromo inh, BAZ2B block, JMJD2A Tudor inh)
CCCC(=O)c1c(O)[nH]c(=O)[nH]c1=O	BAZ2B block inconclusive, JMJD2A Tudor inh 18µM
COc1cc2c(cc1O)C[C@H]1c3c(cc(O)c(OC)c3-2)CCN1C	none
COc1c(/C=C2/C(=O)NC(=O)N(C)C2=O)c(CCN(C)C(=O)c2ccccc2)cc2c1OCO2	PLK1 PBD block 27µM
CCOC(=O)C1CCN(/C=C2/C(=O)NC(=S)N(c3cccc(OC)c3)C2=O)CC1	G9a block 22µM
CCC(C)N1C(=O)/C(=C/c2ccc3c(c2)CCN3CCCCl)C(=O)NC1=S (configuration not stated)	G9a block 13µM, PLK1 PBD block 0.95µM, Sfp PPTase inh inconclusive, HP1b chromo inh inconclusive, BAZ2B block 50µM, JMJD2A Tudor inh 50µM
O=C1CC2OCC=C3CN4CC[C@]56c7ccccc7N1C5C2[C@H]3C[C@H]46 (some centres not stated)	none (no result: PLK1 PBD block, HP1b chromo inh, BAZ2B block, JMJD2A Tudor inh)
O=c1c2ccccc2[nH]c(=S)n1-c1cccnc1	none (no result: G9a block)
CC1CCCCN1C(=O)Cn1cc(C=C2C(=O)N(C)C(=O)N(C)C2=O)c2ccccc21 (configuration not stated)	G9a block inconclusive, PLK1 PBD block 17µM
COc1ccc(CNC(=O)CSCc2cnn(-c3ccccc3)c2-n2cccc2)cc1OC	BAZ2B block 28µM (no result: PLK1 PBD block, Sfp PPTase inh)
COc1ccc(C(=O)C23CN4CN(CN(C4)C2)C3)cc1	none
Cc1cc2c(cc1C)-n1c(-c3ccccc3)c3c(=O)n(C)c(=O)n(C)c3c1C(c1ccco1)N2 (configuration not stated)	BAZ2B block inconclusive (no result: PLK1 PBD block, Sfp PPTase inh)
Cc1ccc(C(C)C)c(OCCn2c(=O)oc3ccccc32)c1	Sfp PPTase inh inconclusive
O=C(Cc1ccc(Cl)c(Cl)c1)N1CCCC[C@H]1CN1CCCC1	none (no result: G9a block, PLK1 PBD block, HP1b chromo inh, BAZ2B block, JMJD2A Tudor inh)
O=c1[nH]c(O)c(N=Nc2ccc(S(=O)(=O)N3CCOCC3)cc2)c(=O)[nH]1	G9a block 13µM
CC1CCCCN1CC(=O)c1ccc2cc[nH]c2c1 (configuration not stated)	G9a block 32µM
CCSc1nnc(NC(=O)c2cccn(Cc3ccc(Cl)cc3)c2=O)s1	none (no result: PLK1 PBD block, Sfp PPTase inh)
COc1ccc2c(c1)c(=O)c(C(=O)c1ccc(Cl)cc1)cn2CC(=O)Nc1ccc2c(c1)OCCO2	none (no result: PLK1 PBD block, Sfp PPTase inh)
Cc1ccc(C)c(S(=O)(=O)Nc2ccc3c(c2)CCCN3C(=O)c2cccs2)c1	G9a block inconclusive (no result: PLK1 PBD block, Sfp PPTase inh)
O=C(O)CF	none (no result: G9a block, PLK1 PBD block, HP1b chromo inh, BAZ2B block, JMJD2A Tudor inh)
CC(C(=O)c1ccc2ccccc2c1)N1CCCCC1 (configuration not stated)	none
C=CC[n+]1c(-c2ccc(C)cc2)csc1Nc1c(C)n(C)n(-c2ccccc2)c1=O	G9a block 17.8µM, BAZ2B block inconclusive
CCOc1ccc(C(=O)OC2CC3CCC(C2)N3C)cc1 (configuration not stated)	none
O=C1NC(=O)N(c2ccccc2F)C(=O)/C1=C/c1cn(CC(=O)N2CCOCC2)c2ccccc12	G9a block 15.8µM, PLK1 PBD block 4.74µM, Sfp PPTase inh inconclusive
COc1ccc(CN2CCCC(C(=O)c3cccc(Cl)c3)C2)cc1 (configuration not stated)	none
CN1C2CCC1CC(OC(=O)c1ccc(Cl)cc1)C2 (configuration not stated)	PLK1 PBD block 26.7µM
COc1cc(CC2(CCc3ccncc3)C(=O)NC(=O)NC2=O)cc(OC)c1OC	none
N#CCCn1cc(C(=O)O)c(-c2cccc([N+](=O)[O-])c2)n1	none
COC(=O)C1=C(c2ccc(F)cc2OCc2ccccc2)C[C@@H]2CC[C@H]1N2C(=O)NCc1cccc(F)c1	PLK1 PBD block 21.2µM, JMJD2A Tudor inh inconclusive (no result: Sfp PPTase inh)

High-throughput results: PubChem BioAssay, National Center for Advancing Translational Sciences (NCATS)
